{"source": "ChEMBL document CHEMBL3988442", "about": "“University of Dundee, Small-Polar-MMV Screening Library” (2021)", "note": "Out of some 48,000 compounds screened, about 13,000 (27%) showed an effect of 50% or more. Some of the results follow."}
{"system": "Wolbachia pipientis", "test": "Anti-Wolbachia Cell-Based Screen", "type": "functional", "design": "scale not given: in the data most compounds retested in dose-response had high values", "conditions": "5 µM", "units": {"Percent Effect": "%"}}
{"smiles": "Cc1ccc(NC2CCN(C(=O)COCC(F)(F)F)CC2)nn1", "Percent Effect": -5.027}
{"smiles": "CN(C)C(=O)C1CN(Cc2ccsc2)CCN(S(C)(=O)=O)C1", "note": "(centres undefined)", "Percent Effect": 92.25}
{"smiles": "COc1ccc(NC(=O)c2ccc(-n3ncc(C#N)c3N)cc2)cn1", "Percent Effect": -17.39}
{"smiles": "CCc1nsc(N2CCN(CC(=O)NCc3cccnc3)CC2)n1", "Percent Effect": 5.46}
{"smiles": "CCc1cc(O)n2nc(C3CCN(C(=O)c4ccncc4)CC3)cc2n1", "Percent Effect": 121.2}
{"smiles": "Cc1cc(N(C)C)nc(C2COCCN2Cc2csc(C)n2)n1", "note": "(centres undefined)", "Percent Effect": 76.41}
{"smiles": "CC(C)c1ccc(CN2CCC(CNS(=O)(=O)C3CC3)C2)cc1", "note": "(centres undefined)", "Percent Effect": -21.58}
{"smiles": "O=C(NCC1CC1)C1CCC2(CCN(C(=O)c3ccco3)CC2)O1", "note": "(centres undefined)", "Percent Effect": 87.87}
{"smiles": "COc1ccccc1C1Cn2ccnc2CN1Cc1c[nH]nc1C", "note": "(centres undefined)", "Percent Effect": 158.2}
{"smiles": "O=C(Cc1nc(-c2ccncc2)n[nH]1)NCCCN1CCOCC1", "Percent Effect": 108.4}
{"smiles": "Cc1noc(C)c1CN1CCCC2(C1)CN(Cc1nccn1C)CCO2.O=C(O)C(F)(F)F.O=C(O)C(F)(F)F", "note": "(centres undefined)", "Percent Effect": -4.465}
{"smiles": "CCn1cc(C(=O)NCC2(C(N)=O)CCOCC2)c2ccccc21", "Percent Effect": -0.08495}
{"smiles": "Cn1nc(C#N)c2c1CN(C(=O)c1nc[nH]n1)CCC2", "Percent Effect": -49.74}
{"smiles": "O=C(O)C(F)(F)F.c1cc(CN2CCO[C@H]3[C@H](OCC4CCOCC4)CC[C@@H]32)co1", "Percent Effect": 111.9}
{"smiles": "Cc1cnn(CC2CN(Cc3cccc(C(=O)N(C)C)c3)CCO2)c1", "note": "(centres undefined)", "Percent Effect": 5.735}
{"smiles": "CC(C)c1ccc(/C=C/CC(=O)NC2CCN(C(N)=O)CC2)cc1", "Percent Effect": -28.76}
{"smiles": "CCc1ncncc1C(=O)NCCNS(=O)(=O)c1ccccc1", "Percent Effect": 12.25}
{"smiles": "Cc1nc(CN(C)C2CCN(CC(=O)N(C)CCC#N)C2)no1", "note": "(centres undefined)", "Percent Effect": -8.122}
{"smiles": "CCc1nnc(CN(C)Cc2cccc(C(=O)Nc3nccs3)c2)o1", "Percent Effect": -6.732}
{"smiles": "O=C(c1cc(C2CC2)[nH]n1)N1CCN(Cc2ccccc2)CC1", "Percent Effect": 113.8}
{"smiles": "COC(=O)CCNC(=O)c1ccc(NC(=O)N(C)CC(C)(C)C)cc1", "Percent Effect": 28.42}
{"smiles": "Cc1n[nH]c(C2CN(Cc3csc(C4CCCC4)n3)CCO2)n1", "note": "(centres undefined)", "Percent Effect": 6.822}
{"smiles": "CN(CCc1ccccn1)c1cnn(C)c(=O)c1Br", "Percent Effect": 101.4}
{"smiles": "O=C(O)C(F)(F)F.c1csc(CN2C[C@@H](n3cccn3)[C@H]3OCCC[C@H]32)c1", "Percent Effect": 9.631}
{"smiles": "CN1CCOC(C(=O)N2CCCC(C)(C)CC2)C1", "note": "(centres undefined)", "Percent Effect": -5.11}
{"smiles": "Cn1c(C(=O)NCC2(N)CCCC2)cc2ccccc21", "Percent Effect": 105.3}
{"smiles": "Cc1noc(C)c1S(=O)(=O)N1CCC(Oc2cnccn2)CC1", "Percent Effect": 11.35}
{"smiles": "CCCNC(=O)CSCc1ccc(S(=O)(=O)N(C)C)o1", "Percent Effect": -0.4398}
{"smiles": "COc1cccc(C(O)CNC(=O)CC2CCCCC2)c1", "note": "(centres undefined)", "Percent Effect": 1.218}
{"smiles": "Cc1nc(CN2CCCC(CCc3c(F)cccc3F)C2)c[nH]1", "note": "(centres undefined)", "Percent Effect": 27.92}
{"smiles": "CCN1CCCC1Cn1ccc2c(OC)c(OC)ccc2c1=O", "note": "(centres undefined)", "Percent Effect": -2.049}
{"smiles": "CCc1nnc(CN2CCN(C(=O)c3ccccn3)CC2)o1", "Percent Effect": -6.012}
{"smiles": "COc1ccc(Br)cc1CC(=O)Nc1cc(C)n[nH]1", "Percent Effect": -11.39}
{"smiles": "CCC(Nc1ncnc2sc(C(=O)O)c(C)c12)c1ccnn1C", "note": "(centres undefined)", "Percent Effect": -0.5167}
{"smiles": "O=C(CCCOc1ccc(F)cc1)N1CCCC(n2cccn2)C1", "note": "(centres undefined)", "Percent Effect": -3.272}
{"smiles": "COCC(=O)N1CCCC(C(=O)NCc2cc(CC(C)C)on2)C1", "note": "(centres undefined)", "Percent Effect": 3.91}
{"smiles": "Cc1nc(CN2C[C@@H](CN3CCOCC3)[C@@H](CO)C2)c2ccccn12", "Percent Effect": 6.539}
{"smiles": "O=C(NCc1cnc2n1CCN(c1ncc(F)cn1)CC2)C1CCC1", "Percent Effect": 15.93}
{"smiles": "Cc1cc(C(=O)NCc2ccc(F)cc2)c2c(C3CCNC3)noc2n1", "note": "(centres undefined)", "Percent Effect": 105.3}
{"smiles": "c1cc(CCN2CCCC2CN2CCCC2)ccn1", "note": "(centres undefined)", "Percent Effect": 17.12}
{"smiles": "CN(C)C(=O)CCCn1ccc(NCc2ccc(C#N)cc2)n1", "Percent Effect": -12.19}
{"smiles": "CCC(=O)N1CCC2(C=C(C(=O)N(C)C)c3ccccc32)CC1", "Percent Effect": 99.74}
{"smiles": "CCC(=O)Nc1nnc(CCOc2cccc(OC)c2)s1", "Percent Effect": 0.4737}
{"smiles": "CNc1cncc(C2CCCN2C(=O)c2ccc3nc(C)[nH]c3c2)n1", "note": "(centres undefined)", "Percent Effect": 94.32}
{"smiles": "O=C(CCNc1ncccn1)NCCc1ccn(-c2ccccc2)n1", "Percent Effect": 0.9035}
{"smiles": "COc1ccc(NC(=O)NC(C)c2nc[nH]n2)cc1Cl", "note": "(centres undefined)", "Percent Effect": -12.73}
{"smiles": "c1ccc2c3c([nH]c2c1)CN(Cc1cc2n(n1)CCNC2)CC3", "Percent Effect": -25.6}
{"smiles": "Cn1c(N)nnc1SC1CCCN(c2ccccc2)C1=O", "note": "(centres undefined)", "Percent Effect": -9.447}
{"smiles": "Cc1cc(Cl)ccc1-n1ncc(C(=O)NCC2COC(C)(C)O2)c1N", "note": "(centres undefined)", "Percent Effect": 154.2}
{"smiles": "CC(=O)N(C)Cc1ncn2c1CN(C(=O)CC1CC1)CCC2", "Percent Effect": 104.9}
{"smiles": "COc1cccc(CN2CCN(Cc3ccc4nonc4c3)CC2=O)c1", "Percent Effect": -14.94}
{"smiles": "CC(NC(=O)N(C)Cc1cccc(OC(F)F)c1)c1nncn1C", "note": "(centres undefined)", "Percent Effect": -22.06}
{"smiles": "Cc1ccc(NC2CCN(C(=O)Cc3cccs3)CC2)nn1", "Percent Effect": 103.9}
{"smiles": "Cc1noc(CCCC(=O)Nc2cc(C(F)(F)F)c[nH]c2=O)n1", "Percent Effect": 11.68}
{"smiles": "O=C(NCCCn1ccnc1)C1COCC(=O)N1Cc1ccccc1", "note": "(centres undefined)", "Percent Effect": -1.911}
{"smiles": "O=C(NC1CCCC1)O[C@H]1COCCN(c2nc3ccccc3s2)C1", "Percent Effect": 3.317}
{"smiles": "Cc1ccc(CN2CCc3nnc(COCCN(C)C)n3CC2)o1.O=C(O)C(F)(F)F.O=C(O)C(F)(F)F", "Percent Effect": 95.05}
{"smiles": "O=C(NCc1cc[nH]n1)NCC(O)COc1cccc(F)c1", "note": "(centres undefined)", "Percent Effect": -0.04004}
{"smiles": "COc1ccc(-c2cc[nH]n2)cc1CNC1CCCC1", "Percent Effect": -3.837}
{"smiles": "CC1(C)CNC(=O)c2nc(C3CCCN(S(C)(=O)=O)C3)[nH]c2C1", "note": "(centres undefined)", "Percent Effect": -1.918}
{"smiles": "CN(Cc1nccn1C)C(=O)C1COCC(=O)N1Cc1ccccc1", "note": "(centres undefined)", "Percent Effect": -8.994}
{"smiles": "O=C(CCCn1cncn1)N1CCC2(CCCN(CC3CC3)C2=O)C1", "note": "(centres undefined)", "Percent Effect": 15.06}
{"smiles": "CC1CCN(C(=O)c2cn(-c3cc(N4CCSCC4)ncn3)cn2)CC1", "Percent Effect": 12.42}
{"smiles": "CCS(=O)(=O)N1CC(c2nc(-c3cccs3)no2)C1", "Percent Effect": 0.556}
